Each molecule was assayed on Pectobacterium parmentieri SCC3193 (assay: DuctApe activity index (growth/respiration on compound as sole nutrient source, blank-subtracted) (activity index (0-3)); higher = stronger utilization of the compound, active = 3 or more). Settings: nutrient role (plate category): carbon.
Description: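 Biolog Phenotype Microarray plates PM1, PM2A (carbon), PM3 (nitrogen) and PM4 (phosphorus/sulfur) inoculated with P. parmentieri SCC3193 in M9-C minimal salts medium with Biolog dye A, and read in the OmniLog for 46 h. Each well was tested in triplicate and the experiment was run twice. DuctApe computed a blank-subtracted activity index (AV, 0-3) from the mean curves; growth is positive at AV >= 3 and negative at AV <= 2.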

DuctApe activity index, inactive:
CCC(C)N (configuration not stated) [sec-Butylamine] 0
CC[C@H](O)C(=O)O [a-Hydroxybutyric acid] 0
O=C(O)c1ccccc1O [2-Hydroxybenzoic acid] 0
COC(=O)CCC(=O)O [Mono-Methylsuccinate] 2

DuctApe activity index, active:
O=C(O)[C@@H](O)[C@H](O)[C@H](O)[C@@H](O)C(=O)O [Mucic acid] 3

Same assay, conditions: nutrient role (plate category): nitrogen

DuctApe activity index, inactive:
NC(N)=O 0
NCCCCN=C(N)N [Agmatine] 0
Nc1nc2[nH]cnc2c(=O)[nH]1 [Guanine] 0
C[C@H](N)C(=O)N[C@@H](CCC(=O)O)C(=O)O 1
CC(C)[C@@H](N)C(=O)O [D-Valine] 0
Cc1c[nH]c(=O)[nH]c1=O [Thymine] 0

Same assay, conditions: nutrient role (plate category): phosphate & sulphur

DuctApe activity index, inactive:
O=P(O)(O)OC[C@H]1OC(O)[C@@H](O)[C@@H](O)[C@@H]1O (stereo partly drawn) [D-Mannose-6-Phosphate] 1
C[S+]([O-])CC[C@H](N)C(=O)O (stereo partly drawn) [L-Methionine Sulfoxide] 1
CC(=O)N[C@@H](CS)C(=O)O [N-Acetyl-L-Cysteine] 1
C[N+](C)(C)CCOP(=O)(O)O [Phosphoryl Choline] 1
C=C(OP(=O)(O)O)C(=O)O [Phosphoenol Pyruvate] 2
N[C@@H](CS)C(=O)NCC(=O)O 1
O=C(O)C(CO)OP(=O)(O)O [D-2-Phospho-Glyceric acid] 2
O=C(O)C(O)COP(=O)(O)O [D-3-Phospho-Glyceric acid] 2
Nc1nc2c(ncn2[C@@H]2O[C@H](CO)[C@@H](OP(=O)(O)O)[C@H]2O)c(=O)[nH]1 [Guanosine 3`-Monophosphate] 2
O=S(=O)(O)SSS(=O)(=O)O [Tetrathionate] 1
O=S(=O)(O)O [Sulfate] 1
Nc1ccn([C@@H]2O[C@H](CO)[C@@H](OP(=O)(O)O)[C@H]2O)c(=O)n1 [Cytidine 3`-Monophosphate] 2
Nc1nc2c(ncn2[C@@H]2O[C@H](CO)[C@@H](O)[C@H]2OP(=O)(O)O)c(=O)[nH]1 [Guanosine 2`-Monophosphate] 2
O=C(O)COP(=O)(O)O [Phospho-Glycolic acid] 1
O=P(O)(O)OC[C@H]1OC(O)C[C@@H](O)[C@@H]1O (stereo partly drawn) [2-Deoxy-D-Glucose 6-Phosphate] 1
Cc1cn([C@H]2C[C@H](O)[C@@H](COP(=O)(O)O)O2)c(=O)[nH]c1=O [Thymidine 5`-Monophosphate] 2

— the supplement of paper PMC6518042
